Potency and affinity values are given separately. Results filed as inconclusive are left out.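 Rule for the calls: active = active in every separate test run, each with half-maximal potency at or under twice its top valid dose; inconclusive = the separate test runs give conflicting calls; inactive = inactive in every test run, including signal rising instead.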
Assay: Cryptococcus growth inhibition by alamar blue – cell lysis, cherry-picks, replicate tests, mechanism study for C. neoformans antifungal project, dose response (AID 686999)
Conditions: 72 h; series mostly up to 35 µM; activity change, negative = inhibition: at the top concentration

Activity change, negative = inhibition, inactive:
S=C(Nc1ccc(Cl)cc1Cl)Nc1ccccc1Oc1ccccc1 9.91%, O=C(Cc1ccccc1)N[C@H]1C=C[C@@H](CC(=O)N2CCOCC2)O[C@@H]1CO 18.6%, COc1cccc(NC(=S)N2CCC(Cc3ccccc3)CC2)c1 -12.5%, Cc1ccc(C(=O)NC(=S)Nc2ccc(N3CCOCC3)cc2)cc1 7.95%, Cc1cc(C(=O)NC(=S)Nc2ccccc2N2CCOCC2)ccc1[N+](=O)[O-] -3.3%, CCc1ccc(C(=O)NC(=S)NCc2cccnc2)cc1 6.98%, CC(C)CC1(C)N=C(c2ccccc2)C(=S)N1 (stereo unspecified) 24.5%, Fc1ccccc1NC(=S)NCCc1cccc(Cl)c1 8.81%, CO[C@H]1CN(C)C(=O)c2cc(NC(=O)C3CC3)ccc2OC[C@@H](C)N(Cc2cncnc2)C[C@H]1C 9.34%, COc1ccc(C(=O)NC(=S)Nc2ccccc2N2CCCCC2)cc1[N+](=O)[O-] 9.23%, Fc1ccccc1NC(=S)NN(Cc1ccccc1)c1ccccc1 13.9%, COC(=O)C1=C(C)N(Cc2ccc(F)cc2)C(=S)NC1c1ccccc1 (stereo unspecified) -0.405% [at 38 µM], CCc1ccc(C(C)NC(=S)NCc2ccc(F)cc2)cc1 (stereo unspecified) -1.97%, COc1ccc(NC(=S)NCc2ccc(Cl)cc2)c(OC)c1 5.43%, O=C(NC(=S)Nc1ccc(Br)cc1)C1CCC1 18.4%, O=C(NC(=S)Nc1cccc(F)c1)c1cccc([N+](=O)[O-])c1 19.7%, Cc1cc(Cl)ccc1NC(=S)NCc1ccc(F)cc1 12.4%, COC(=O)C1=C(C)N(Cc2ccccc2)C(=S)N[C@H]1c1cccc(F)c1 9.11%, O=C(NCCN1CCCCC1)[C@H]1N[C@H]2c3ccc(-c4ccncc4)c(=O)n3C[C@H]2[C@@H]1CO 8.18%, COc1cccc(NC(=S)NC(=O)Cc2ccc(Cl)cc2)c1 5.7%, COc1ccccc1NC(=S)NCc1ccc(Cl)cc1 17.9%

From PubChem BioAssay AID686999 (Broad Institute, 2013)
